Experimental data as given in PubChem BioAssay AID1209 (Sanford-Burnham Center for Chemical Genomics, 2008).
Among all 190,000 compounds or so, about 810 (0.43%) were called active. Cut-off read from the data, not from the text of the source: active = inhibition above about 50%; inactive = the rest. What follows is part of a selection rich in actives, with near analogues and random picks from the rest.

biological target: Mannose-6-phosphate isomerase (Homo sapiens) (UniProt P34949); assay: inhibitors of human PMI, primary screen, biochemical, fluorescence intensity, coupled assay (AID 1209); settings: purified PMI enzyme, at 20 µM, active compounds read high;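 note: plate controls were DMSO vehicle for no effect and wells lacking substrate for full effect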
Sequence (P34949 whole entry, looked up): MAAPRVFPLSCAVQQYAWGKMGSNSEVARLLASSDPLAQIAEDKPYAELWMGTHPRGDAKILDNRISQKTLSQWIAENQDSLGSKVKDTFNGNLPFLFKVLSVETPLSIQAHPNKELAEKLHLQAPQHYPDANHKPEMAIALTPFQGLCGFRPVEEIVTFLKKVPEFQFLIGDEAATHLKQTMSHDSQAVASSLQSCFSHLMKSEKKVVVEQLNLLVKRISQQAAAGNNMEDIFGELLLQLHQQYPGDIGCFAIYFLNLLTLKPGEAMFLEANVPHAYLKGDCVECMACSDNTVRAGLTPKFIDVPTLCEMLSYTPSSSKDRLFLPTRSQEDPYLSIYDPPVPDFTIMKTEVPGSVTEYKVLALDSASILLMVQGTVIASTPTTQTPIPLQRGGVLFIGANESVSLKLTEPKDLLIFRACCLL

inhibition, inactive:
Cc1ccc(S(=O)(=O)/N=C2/C=C(C3C(=O)CC(C)(C)CC3=O)C(=O)c3ccccc32)cc1 9.6%
CC1CCN(c2ccc(NC(=O)Cc3ccccc3)cc2)CC1 13.5%
O=C(O)/C(=C/c1ccco1)c1ccccc1 -8%
Cc1ccc(-n2nnnc2SCC(=O)N2CCc3ccccc3C2)cc1 -23.5%
CN1CCN(C(=O)c2sc(=S)n(-c3ccccc3)c2N)CC1 2.8%
CCOc1cccc(CNc2ccc(O)cc2)c1OCc1ccccc1Cl 28.5%
O=[N+]([O-])c1cc([N+](=O)[O-])c2c(=Nc3ccccc3)n(-c3ccccc3)n(O)c2c1 10.6%
CC(=O)c1cc(NC(=O)c2ccc([N+](=O)[O-])cc2)c(=O)oc1C -41%
Cc1cnccc1CN(C)Cc1cn(C)nc1-c1ccc(Oc2ccccc2)cc1 14.4%
C[C@@H]1C=C(C(=O)O)O[C@H](OCc2ccc(CO)cc2)C1 6%
O=C(Nc1cc2c(oc1=O)CCCC2=O)c1cccc(Cl)c1 -17.4%
O=C(O)c1cccnc1SC1CC(=O)N(CCc2ccccc2)C1=O (stereo not given) 3.4%
O=C(NCc1ccccn1)Nc1cccc(NC(=O)NCc2ccccn2)c1 14.5%
CSC1=C(C#N)C(c2ccc3c(c2)OCO3)C2=C(CCCC2=O)N1 (stereo not given) -3%
COc1cc(/C=N/N=C(/C(=O)c2ccccc2)c2ccccc2)cc(OC)c1O 22%
O=C(CCc1ccccc1)NC(=S)NCc1ccco1 7.5%
COc1ccc(CNC(=O)C(c2ccco2)N(C(=O)CNS(=O)(=O)c2ccccc2)c2ccccc2C)cc1 (stereo not given) 14%
Cc1ccc(S(=O)(=O)NCC(=O)N2CCCC2)cc1 -10.6%
CCOC(=O)NC(=O)CSc1ccccn1 2.1%
COc1ccc(Cc2nnc(N)s2)cc1OC -1.6%
Cc1c(Cc2ccc3c(c2)OCO3)sc(NC(=O)c2ccccc2)c1C(N)=O -2.5%
O=C1CC(c2ccc(O)cc2)Oc2cc(O)cc(O)c21 (stereo not given) 11.5%
COc1ccc(S(=O)(=O)N2CC(O)CC2C(=O)OCC(=O)Nc2ccc(Cl)cn2)cc1 (stereo not given) 13.3%
O=C(O)C1OC(Oc2c(-c3ccc(O)c(O)c3)oc3cc(O)cc(O)c3c2=O)C(O)C(O)C1O (stereo not given) 23.4%
Cc1ccc(SCCC(=O)NCCSCc2ccco2)cc1 7.9%
Cc1ccc(S(=O)(=O)Nc2ccc(O)c(Sc3ncn[nH]3)c2)cc1 15.2%
NS(=O)(=O)c1ccc(CCNC(=O)CSc2ncnc3ccccc23)cc1 7.5%
O=C(Oc1ccc(C(=S)N2CCOCC2)cc1)c1ccccc1 3.3%
c1cc2ccc3ccc(CN4CCOCC4)c4ccc(c1)c2c34 -2.6%
Cc1ccc(CNC(=O)Cc2csc(Nc3nc(=S)[nH]c4ccccc34)n2)cc1 -1.8%
CCOc1ccccc1NC(=O)c1ccc(NC(=O)c2ccco2)cc1 -12.3%
OCC[n+]1ccc(/C=C/c2c[nH]c3ccccc23)cc1 2.7%
O=C(CC(SCCO)c1ccc(F)cc1)c1ccco1 (stereo not given) 4.8%
O=C(NCc1ccc2c(c1)OCO2)c1ccc(N2CCCCCC2)c([N+](=O)[O-])c1 10.1%
Cc1cccc(C2(c3cccc(C)c3)CC2C(=O)NCC2CCCO2)c1 (stereo not given) -4.2%
Cc1cc(OCC(=O)NCc2ccncc2)ccc1Cl 1%
Cc1cc(C)c(S(=O)(=O)Nc2ccc3[nH]c(=O)[nH]c3c2)c(C)c1 4.4%
O=S(=O)(Nc1cc(Sc2cccc3cccnc23)c(O)c2ccccc12)c1ccccc1 9.2%
CCOC(=O)c1cnc2c(-c3ccccc3)c(C)nn2c1N 9.6%
CSc1cccc(NC(=O)/C=C/c2ccccc2)c1 10.8%
NC(=O)N/N=C/c1ccccc1OCC(=O)NCc1ccccc1 1.8%
COc1ccc(-c2csc(Nc3ccc(C)cn3)n2)cc1 -1.5%
Cc1cc(NC(=O)CSc2ncnc3ccccc23)no1 15.8%
CCC(C)(C)NC(=O)C(c1ccco1)N(C(=O)c1csnn1)c1cccc(F)c1 (stereo not given) -1.3%
CCOC(=O)C(C)n1cnc2c(nnn2-c2ccc(OC)cc2)c1=O (stereo not given) -2.7%
CCOC(=O)c1c(N)sn(-c2ccccc2)c1=S 14.9%
COc1ccc(C2c3c(oc4ccc(C)cc4c3=O)C(=O)N2c2cc(C)ccn2)cc1OC (stereo not given) 30.5%
Brc1ccccc1-c1nnc2sc(-c3ccc4c(c3)OCCO4)nn12 22.5%
O=C(CC(SCCO)c1ccc2c(c1)OCO2)c1ccco1 (stereo not given) 10.7%
OCc1c(Cl)nc2ccccn12 -8.7%
Cc1nn(C2CCS(=O)(=O)C2)c(Cl)c1/C=C/C(=O)OCC(=O)Nc1ccccc1[N+](=O)[O-] (stereo not given) 18.2%
Cc1nc2sc(C(c3cccs3)N3CCN(c4ccccc4)CC3)c(O)n2n1 (stereo not given) 4.2%
CCc1ccccc1N(C(=O)Cn1nnc2ccccc21)C(C(=O)NCCOC)c1ccco1 (stereo not given) 3.9%
FC(F)(F)c1ccccc1NC(=S)Nc1cccc2cnccc12 5.4%
O=C(c1cccnc1)N1N=C(C2CCCCC2)CC1(O)C(F)(F)F (stereo not given) -7.1%
Cc1ccc(NC(=O)c2sc(=S)n(-c3cc(C)ccc3F)c2N)cc1 1.4%
COc1ccc(-n2c(N)c(C(=O)NCC3CCCO3)sc2=S)cc1 (stereo not given) 6%
CCN1CCN(C(=O)c2oc(=O)c3ccccc3c2-c2ccc(C)cc2)CC1 -1.6%
COc1ccc(/C=N/NC(=S)Nc2ccccc2[N+](=O)[O-])cc1O 9%
COC(=O)Cc1c(C(=O)OC)nnn1-c1ccc(OC(F)(F)F)cc1 -7.2%
CCCCCCSc1nnc(-c2cnn(-c3ccccc3)c2-n2cccc2)n1C 16.4%
COC(=O)c1ccccc1NC(=S)N1CCN(c2ccccn2)CC1 7.2%
O=C(O)CSc1nnc(Cn2nnc3ccccc32)n1CCc1ccccc1 -12.5%
CCCC(=O)NCCCc1nc2ccccc2n1C(C)C 2.7%
CCOC(=O)c1c(N)sc(C(N)=O)c1C -5.6%
Cc1ccc(OCc2nnc(NC(=O)c3ccco3)s2)cc1 -5.1%
Cc1ccc(C)c(NC(=S)Nc2cccnc2)c1 -7%
NS(=O)(=O)c1ccc(NC(=O)COC(=O)/C=C/c2ccc([N+](=O)[O-])cc2)cc1 -1.2%
COCCN=c1scc(-c2cccs2)n1/N=C(\C)c1ccco1 -16.8%
CCC(C)(C)NC(=O)C(c1cccn1C)N(C(=O)Cn1nnc2ccccc21)c1ccccc1OC (stereo not given) -6.8%
O=C(C1=C[C@@H](C2CCCCC2)C[C@@H](OCc2ccc(CO)cc2)O1)N1CCN(Cc2ccc3c(c2)OCO3)CC1 19.6%
O=C(Nc1ccc(Cl)cc1)NC1CCCc2ccccc21 (stereo not given) 2.6%
COc1cc(CNc2ccc(N3CCOCC3)cc2)cc(Br)c1OC -0.4%

inhibition, active:
COC(=O)/C=c1/sc2nc3ccccc3n2c1=O 75.6%
Cc1ccc(OC(=O)c2cccc(C(=O)Oc3ccc(C)cn3)n2)nc1 51.5%
COc1ccc(-c2ccc(C(=S)N3CCN(C(C)=O)CC3)o2)cc1 62%
O=C(CSc1nc2c(sc3ccccc32)c(=O)n1CCO)NCC1CCCO1 (stereo not given) 54%
Cc1ccc(NS(=O)(=O)c2cc(NC(=O)c3ccc4c(c3)NC(=O)CS4)ccc2Cl)c(C)c1 59.3%
Cc1cc(=O)c2c(O)c(O)ccc2o1 77.7%
Cc1ccc(C(=O)Nc2sc(C)c(C)c2C(=O)c2ccccc2)cc1 50.2%
COc1cc(CNc2ccc3[nH]c(=O)[nH]c3c2)ccc1OCC(=O)NC(C)(C)C 82.4%
CN1CCc2cccc3c2[C@@H]1Cc1ccc(O)c(O)c1-3 64.3%
O=c1sc2ccccc2c(=O)n1Cc1ccccc1F 89.5%
CCOC(=O)c1sc(N)c(C(=O)Nc2ccccc2OC)c1C 60.2%
CCOC(=O)NC1(NCc2ccccc2)Oc2ccccc2O1 51.2%
C=CCn1c(NC(=O)c2ccc(Br)o2)c(C(=O)OCC)sc1=S 50.7%
CCOC(=O)c1c(-c2ccc(C)s2)csc1N 62.1%
CC1CCCN(CCC(=O)c2ccc(Br)cc2)C1 (stereo not given) 60.1%
CCOc1ccc(/C=N/n2cnnc2)cc1 84.4%
Oc1ccc(CNc2ccccc2)c2cccnc12 50.5%
